Assay results: PMC5540273 (PLoS ONE, 2017)

What was measured:
Conditions in all cases: concentration: 1 μM, replicates: in singlicate; n = 1
TNNI3K = test system: TNNI3K
TRKA = test system: T1, TRKA
T1 construct: gene NTRK1

TRKB = test system: TRKB
TRKC = test system: T2, TRKC
T2 construct: gene NTRK3

TRPM6 = test system: TRPM6
TSSK1B = test system: TSSK1B
TSSK3 = test system: TSSK3
TTK = test system: TTK
TXK = test system: TXK
[1] = test system: TYK2(JH1domain-catalytic)
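Further: KINOMEscan kinase panel screen.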

Compound	%Inh (TNNI3K) [%]	%Inh (TRKA) [%]	%Inh (TRKB) [%]	%Inh (TRKC) [%]	%Inh (TRPM6) [%]	%Inh (TSSK1B) [%]	%Inh (TSSK3) [%]	%Inh (TTK) [%]	%Inh (TXK) [%]	%Inh [1] [%]
Cl.c1ccc(-c2ccc3c(Nc4ccc5[nH]ccc5c4)ccnc3c2)nc1 [GW440138]	0	0	9	23	0	0	5	0	0	29
COCCOCCOc1cc2ncc3c4ccc(C#N)cc4[nH]c3c2cc1OC	9	98	90	78	0	0	0	26	4	0
Cc1ccc(S(=O)(=O)Nc2ccc(Nc3nccc(Nc4cccc5[nH]ncc45)n3)cc2)cc1 [GSK581271]	7	0	33	24	11	4	11	0	77	42
CC(=O)N1CCN(c2ccc(Nc3nccc(-c4sc(C(C)C)nc4-c4cccc(NS(=O)(=O)c5cccc(Cl)c5)c4)n3)cn2)CC1 [GSK1660437]	22	45	0	0	41	10	4	56	20	29
Cl.Cl.NCC(NC(=O)c1cc(-c2ccccc2)c(-c2ccnc3[nH]ccc23)s1)c1ccccc1 (centres unmarked) [GSK1321561]	18	58	26	6	28	0	18	0	45	20
COc1ccc(-c2coc3ccc(-c4nnc(SCc5ccc(OC)c(C(F)(F)F)c5)o4)cc23)cc1	0	5	10	0	1	0	0	1	0	27
Cl.NC(=O)c1cccc(Nc2nccc(Nc3ccc(Oc4c(Cl)cccc4Cl)c(Cl)c3)n2)c1 [GW659009]	0	20	7	11	36	8	88	10	0	21
c1ccc(Oc2ccc(Nc3ccnc4cc(-c5ccc(CNCCN6CCOCC6)o5)ccc34)cc2)nc1 [GW567145]	0	100	53	42	14	0	2	7	1	0
Cl.Cl.NCC(C(=O)Nc1cc(Br)c(-c2ccnc3[nH]ccc23)s1)c1ccccc1 (centres unmarked) [GSK1269851]	12	19	28	31	7	21	4	0	0	22
COc1cc(Nc2ncc3c(C)nc(-c4cc5ccccc5[nH]4)n3n2)cc(OC)c1OC [GW869516]	33	4	0	0	0	6	0	36	10	0
Clc1ccc(-c2nn3ncccc3c2-c2ccnc(Nc3ccc4c(c3)OCCO4)n2)cc1 [GW829116]	0	0	0	0	7	0	0	2	0	0
